Screening data from PubChem BioAssay.
Shown are actives, neighbours in structure and some others; about 3.7% of the full set was active somewhere.
Nrf2 activator – qHTS of Nrf2 Activators; AREc32 ARE-luciferase reporter (MCF7-derived line), luminescence, 24 h; 0.31% of 410,000 active; AID 624171, 2012; Potency, µM (titrated, usually from 46.1 µM), without a hit: at the highest dose activation, actives largely listed as activators; also: % of control where 0% means no effect; nearly all actives have a fitted effect of over 65% in size
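Each well held 1000 AREc32 cells, which were incubated with compound for 24 hr at 37 deg C after overnight attachment, and ARE reporter activity was quantified by firefly luciferase luminescence.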
A549 viability – Nrf2 qHTS screen for inhibitors: counterscreen for cytotoxicity. A549 ARE-Fluc cells, CellTiter-Fluor viability, 18-24 h. 0.16% of 390,000 active. Potency, µM (top dose mostly 46 µM), for the others: top-dose activity change, negative = cytotoxicity, hits mostly inhibitors; also: % is scaled to controls: 0 for no effect and ±100 for the full control effect
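A549 ARE-Fluc cells in 5% FBS OPTI-MEM, 5000 cells/well, rested 2 h then exposed to compounds in concentration-response for 18-24 h at 37 °C. Viability by CellTiter-Fluor fluorescence (Ex 405/Em 525) after 30 min; luciferase luminescence (BugLite, 15 min, RT) read afterwards.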
Nrf2 block – Nrf2 qHTS screen for inhibitors; A549 ARE-Fluc reporter, luciferase luminescence, 18-24 h; Potency, µM (highest dose often 46 µM), for inactives: top-dose activity change, negative = inhibition, usual class: inhibitors; 2.1% of 360,000 active; also: % is scaled to controls: 0 for no effect and ±100 for the full control effect; nearly all actives have a fitted effect of over 60% in size
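Quantitative HTS in A549 cells stably bearing an antioxidant response element-firefly luciferase construct. Inhibition of Nrf2-driven transcription was scored by luminescence after 18-24 h of compound exposure at 37 °C.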
ELG1 DNA repair – qHTS screen for small molecules that inhibit ELG1-dependent DNA repair in human embryonic kidney (HEK293T) cells expressing luciferase-tagged ELG1 | 2.3% of 330,000 active | AID 504467, 2011 | HEK293T ELG1-luciferase reporter, luminescence, 16 h; DNA damage induced by 5-fluorouridine | Potency, µM (titrated, usually from 46.1 µM), inactives show at the highest dose activity change, negative = inhibition, hits mostly inhibitors; also: % is scaled to controls: 0 for no effect and ±100 for the full control effect; nearly all actives have a fitted effect of over 55% in size
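DMSO vehicle served as the neutral condition. Each well held 2,000 cells given 5-fluorouridine plus compound; after 16 hr at 37 °C/5% CO2, ONE-Glo was added and luciferase measured 30 min later.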
ELG1 FLuc counter – qHTS screen for small molecules that inhibit ELG1-dependent DNA repair: Hit Confirmation in Cell-Based Luciferin Assay | shares compounds with ELG1 DNA repair | cell-free firefly luciferase luminescence counter-screen, ViewLux | Potency, µM (series often up to 46.1 µM), without a hit: at the highest dose activity change, negative = inhibition, actives largely listed as inhibitors | 3% of 350 active; also: % is scaled to controls: 0 for no effect and ±100 for the full control effect
ELG1-Luc inh – HTS assay for small molecules that inhibit ELG1-dependent DNA repair in human embryonic kidney (HEK293T) cells expressing luciferase-tagged ELG1: Hit Confirmation; shares compounds with ELG1 DNA repair; HEK293T ELG1-luciferase levels, luminescence; cells co-treated with 5-fluorouridine; Potency, µM (titrated, usually from 46.1 µM), without a hit: at the top dose activity change, negative = inhibition, actives largely listed as inhibitors; 68% of 670 active; AID 624248, 2012; also: % is scaled to controls: 0 for no effect and ±100 for the full control effect; nearly all actives have a fitted effect of over 55% in size
ELG1 MMS Luc – confirmation of human ELG1 repair inhibitors, MMS stimulated; shares compounds with ELG1 DNA repair; HEK293T luciferase-tagged ELG1 level, MMS stimulated; Potency, µM (titrated, usually from 46.1 µM), for the others: at the highest dose activity change, negative = inhibition, most hits filed as inhibitors; 53% of 670 active; also: % is scaled to controls: 0 for no effect and ±100 for the full control effect; nearly all actives have a fitted effect of over 60% in size
ELG1 5FU viab – qHTS screen for small molecules that inhibit ELG1-dependent DNA repair: Hit Confirmation with 5FU Viability; shares compounds with ELG1 DNA repair; AID 624250, 2012; cell viability with 5-FU, ELG1-dependent repair; 670 tested, under 10 active; Potency, µM (highest dose often 46.1 µM), without a hit: top-dose activity change, negative = viability loss, most hits filed as cytotoxic;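 also: ELG1-luc HEK293T cells cotreated with 5-fluorouridine at 10 µM final; viability measured 16 h after compound addition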
ELG1 MMS cell – qHTS screen for small molecules that inhibit ELG1-dependent DNA repair: Hit Confirmation with MMS Viability; Potency, µM (doses to about 46.1 µM), without a hit: at the top dose activity change, negative = viability loss, usual class: cytotoxic; 33% of 670 active; shares compounds with ELG1 DNA repair; Cell viability with MMS, ELG1-dependent DNA repair;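 also: ELG1-luc HEK293T cells co-treated with 10 µM MMS; viability read 16 h after compound addition; % is scaled to controls: 0 for no effect and ±100 for the full control effect; nearly all actives have a fitted effect of over 60% in size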
ELG1 unstim viab – qHTS screen for small molecules that inhibit ELG1-dependent DNA repair: Hit Confirmation with Unstimulated Viability Assay; shares compounds with ELG1 DNA repair; cell viability counter-screen, unstimulated, luminescence; Potency, µM (doses to about 45.9 µM), without a hit: at the highest dose activity change, negative = loss of viability, actives largely listed as cytotoxic; 8% of 900 active; AID 624252, 2012;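 also: compound exposure lasted 16 hours before reading; % is scaled to controls: 0 for no effect and ±100 for the full control effect; nearly all actives have a fitted effect of over 55% in size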
FLuc enzyme – qHTS screen for small molecules that inhibit ELG1-dependent DNA repair: Hit Confirmation in Biochemical Luciferin Assay; Potency, µM (titrated, usually from 57.5 µM), without a hit: top-dose activity, negative = inhibition, usual class: inhibitors; 10% of 350 active; purified firefly luciferase, luminescence counter-screen; shares compounds with ELG1 DNA repair; also: % is scaled to controls: 0 for no effect and ±100 for the full control effect
Active calls of the source: *; ? = inconclusive; · = not tested or not shown. Calls follow the shape of the dose curve; as a rule, active = well fitted curve in the direction sought with a large enough effect; inconclusive = small, poorly fitted or top-dose-only effect, or another doubt; inactive = no such curve, though single readings can be large; an effect the other way counts as inactive or inconclusive. Potency is read from the fitted curve at half-maximal effect.

SMILES	Nrf2 activator	A549 viability	Nrf2 block	ELG1 DNA repair	ELG1 FLuc counter	ELG1-Luc inh	ELG1 MMS Luc	ELG1 5FU viab	ELG1 MMS cell	ELG1 unstim viab	FLuc enzyme
CCc1cccc(NC(=O)C2CCCN(c3ncnc4c3nc3n4CCCCC3)C2)c1 (configuration not stated)	1.8%	-7.1%	?	18.3µM*	-7.7%	14.1µM*	22.3µM*	1.1%	-6.3%	?	-5.9%
COCCc1ccc(OC2(C)CCN(Cc3cccc(OCOC)c3)C2)cc1 (configuration not stated)	-0.2%	·	·	·	·	·	·	·	·	·	·
COc1ccc(-n2c(C)c([N+](=O)[O-])c3ccc(O)c(CN(C)C)c32)cc1	-0.4%	-9.4%	?	0.92µM*	?	1.41µM*	2.5µM*	-2.4%	6.5%	?	6.1%
O=C1CC(N2CCN(S(=O)(=O)c3ccc([N+](=O)[O-])cc3)CC2)C(=O)N1c1ccccc1F (configuration not stated)	-0.2%	1.9%	11.7%	8.6%	·	·	·	·	·	·	·
CCOc1ccc(-c2nonc2NC(=O)c2ccc(C)cc2)cc1OCC	0.3%	-1.5%	-2.1%	·	·	·	·	·	·	·	·
COc1cc(NC(=O)CN2CCN(C(=O)c3ccco3)CC2)c(C)cc1[N+](=O)[O-]	-1.0%	·	·	·	·	·	·	·	·	·	·
CCOC(=O)c1c(C)[nH]c(C(=O)Nc2cc(OCC)c(N3CCOCC3)cc2OCC)c1C	-1.1%	1.8%	-7.9%	4.61µM*	·	5.6µM*	19.4%	?	-0.2%	-15.9%	·
CN(C)c1ccc(C=Nc2cncc3ccccc23)cc1	·	·	·	·	49.6%	·	·	·	·	-4.8%	0.291µM*
CSc1sc(-c2ccnc(SCCS(C)(=O)=O)n2)c(-c2ccccc2)c1C#N	2.2%	1.7%	-5.4%	4.61µM*	·	3.15µM*	0.56µM*	0.9%	0.628µM*	?	·
Nc1ccc(/C=C/c2ccc3cccnc3c2)cc1	·	·	·	·	42.9%	·	·	·	·	-1.3%	0.366µM*
COc1cc(NC(=O)C2(C)CCN2C(=O)C(C)C)cc(OC)c1OC (configuration not stated)	0.5%	·	·	·	·	·	·	·	·	·	·
CCOc1cccc(-c2csc(C3COc4ccccc4O3)n2)c1 (configuration not stated)	0.8%	-8.5%	1.8%	?	·	·	·	·	·	·	·
